# Measured values taken from PubChem BioAssay (NCI).
# About 83,000 compounds went through this panel and 20% of them were active in at least one assay; those are over-represented in the sample as a whole.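 Negative percent growth values reflect cell death: -40 means 40% of the cells present at the start died, and -100 means all died.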 Unmarked numbers belong to inactive results. Active and inactive are the calls of the source. Rule for the calls: active = growth percent below 10; inactive = the rest.
# Test system: SW-620 colon
# Test: NCI-60 one-dose screen, 48 h (100 = growth as untreated, 0 = no growth, -100 = all killed)
# Conditions: 10 µM unless noted
row,Structure (SMILES),growth
1,COc1ccc(Cn2nc(-c3ccccc3)c3c2CCc2cnoc2-3)cc1,83.2%
2,CCCN=C(N)c1ccc(NC(=O)c2ccc(C(=O)Nc3ccc(C(N)=NCCC)cc3)cc2)cc1,104%
3,O=S(=O)(c1cccc(NC2=Nc3cccc4cccc2c34)c1)N1CCCC1,64.4%
4,COc1cc2c(cc1[N+](=O)[O-])-c1ccc([N+](=O)[O-])cc1/C2=N\O,75.2%
5,COc1cccc(/C=C2\COc3ccc(-c4ccccc4)cc3C2=O)c1,-55.6% (active)
6,Cc1ccc(C2CC(c3cccc(Nc4ccncc4)c3)=NN2c2ccccc2)cc1 (stereo not given),-62.7% (active)
7,Cn1c2c(Cl)c(Cl)ccc2c2cc(N)[nH]c(=O)c21,77.8%
8,O=S(=O)(c1ccc(N/N=C\c2ccccc2)cc1)c1ccc(N/N=C/c2ccccc2)cc1,74%
9,OC1(c2ccc(Cl)c(C(F)(F)F)c2)CCN(CCCC(c2ccc(F)cc2)c2ccc(F)cc2)CC1,-100% (active)
10,N#Cc1ccc(-c2ccc3c(c2)NC(=O)/C3=C\c2ccc[nH]2)cc1,102%
11,C=C(C)[C@@H]1CC[C@]2(C(=O)NCC(=O)OC)CC[C@]3(C)[C@H](CC[C@@H]4[C@@]5(C)Cc6c([nH]c7ccccc67)C(C)(C)[C@@H]5CC[C@]43C)[C@@H]12,83%
12,O=C(Nc1nc2ccc(S(=O)(=O)Nc3ccc(C4(C(F)(F)F)CC4)cc3)cc2[nH]1)c1cnccn1,18.5%
13,C=Cc1cc[n+](CCCCCCCCCCCC)cc1,100%
14,CC(c1ccccc1)n1ccnc1CO (stereo not given),97.8%
15,Cn1c(COC(=O)N2CCCCC2)nc2c(N3CCOCC3)nc(-c3ccccc3)nc21,-69.1% (active)
16,Clc1nc(Nc2ccccc2)nc(Nc2ccccc2)n1,108%
17,COc1cc2c(cc1[N+](=O)[O-])-c1ccc([N+](=O)[O-])cc1/C2=N/NC(N)=S,40.6%

row,Structure (SMILES),growth
1,O=C(CCN1CCCC1)Nc1ccc2c(NCc3ccc(F)cc3)c3ccccc3nc2c1,-31.3% (active)
2,COc1ccc(/C=N/C2=C(C#N)C(c3ccccc3[N+](=O)[O-])c3ccc4ccccc4c3O2)cc1 (stereo not given),97.8%
3,Cc1n[nH]c(C)c1-c1c(C)n[nH]c1C,-26.1% (active)
4,COc1cccc(CNCCN2C(=O)c3ccc4c5c(ccc(c35)C2=O)C(=O)N(CCNCc2cccc(OC)c2)C4=O)c1,-33% (active)
5,CN1CCN(c2cc(F)c(NC3=C(Cl)C(=O)c4ncccc4C3=O)c(F)c2)CC1,-76.6% (active)
6,O=S(=O)(NCCNc1nccc(-c2c(-c3ccc(F)c(O)c3)nc3occn23)n1)c1ccccc1,63.5%
7,CC1(C)[C@H](O)CC[C@]2(C)[C@@H]1CC[C@@]13C[C@@H](CC[C@H]12)[C@@](O)(CO)C3,108%
8,CS(=O)(=O)c1ccc(-c2cc(-c3nnc(SCC(=O)Nc4ccc(C(=O)/C=C/c5ccc(Cl)cc5)cc4)n3-c3ccccc3)c3ccccc3n2)cc1,96.9%
9,COc1cc(OC)c(/C=C/C(=O)c2ccc(Nc3ncnc4ccccc34)cc2)c(OC)c1,-66.8% (active)
10,O=[N+]([O-])c1cccc(-c2nc(-c3ccc(Cl)cc3Cl)cn2-c2ccccc2)c1,-52.4% (active)
11,CC(=O)OCCCCCNc1ccccc1,101%
12,FCc1nc2nc(Cl)c(Cl)nc2[nH]1,103%
13,Cc1cc2nc(-c3ccccc3)c(-c3ccccc3)nc2cc1C,99%
14,c1ccc2c(-c3c4ccsc4cc4[nH]c5ccccc5c34)c[nH]c2c1,25.4%
15,CN1CCCC1=Nc1ccccc1,112%
16,COc1ccc(-c2nc3sccn3c2/C=C/C(=O)c2cc(OC)c(OC)c(OC)c2)cc1,72.5%

# Test system: MCF7 breast
# Test: as above
# Conditions: 10 µM unless noted
row,Structure (SMILES),growth
1,O=S(=O)(c1ccc(N/N=C\c2ccccc2)cc1)c1ccc(N/N=C/c2ccccc2)cc1,62.9%
2,COc1cc2c(cc1[N+](=O)[O-])-c1ccc([N+](=O)[O-])cc1/C2=N/NC(N)=S,22.5%
3,c1ccc(-c2nn(-c3ccccc3)[n+](-c3ccccc3-c3ccccc3)n2)cc1,8.29% (active)
4,CC(C)(C#N)N1CCN(c2ccccc2Cl)CC1,106%
5,Nc1c(Cl)cc([N+](=O)[O-])cc1Br,99.9%
6,O=[N+]([O-])c1cccc(-c2nc(-c3ccc(Cl)cc3Cl)cn2-c2ccccc2)c1,20.7%
7,c1ccc(-c2nn(-c3ccccc3)[n+](-c3cccc4ccccc34)n2)cc1,11.7%
8,FCc1nc2nc(Cl)c(Cl)nc2[nH]1,96.5%
9,CN1CCCC1=Nc1ccccc1,97.2%

# Test system: HCT-116 colon
# Test: as above
# Conditions: 10 µM unless noted
row,Structure (SMILES),growth
1,COc1ccc(Cn2nc(-c3ccccc3)c3c2CCc2cnoc2-3)cc1,65.4%
2,CCCN=C(N)c1ccc(NC(=O)c2ccc(C(=O)Nc3ccc(C(N)=NCCC)cc3)cc2)cc1,92.2%
3,O=S(=O)(c1cccc(NC2=Nc3cccc4cccc2c34)c1)N1CCCC1,62.8%
4,COc1cc2c(cc1[N+](=O)[O-])-c1ccc([N+](=O)[O-])cc1/C2=N\O,71.8%
5,COc1cccc(/C=C2\COc3ccc(-c4ccccc4)cc3C2=O)c1,-23.8% (active)
6,Cc1ccc(C2CC(c3cccc(Nc4ccncc4)c3)=NN2c2ccccc2)cc1 (stereo not given),-78% (active)
7,Cn1c2c(Cl)c(Cl)ccc2c2cc(N)[nH]c(=O)c21,83.1%
8,O=S(=O)(c1ccc(N/N=C\c2ccccc2)cc1)c1ccc(N/N=C/c2ccccc2)cc1,52.6%
9,OC1(c2ccc(Cl)c(C(F)(F)F)c2)CCN(CCCC(c2ccc(F)cc2)c2ccc(F)cc2)CC1,-92.3% (active)
10,N#Cc1ccc(-c2ccc3c(c2)NC(=O)/C3=C\c2ccc[nH]2)cc1,104%
11,C=C(C)[C@@H]1CC[C@]2(C(=O)NCC(=O)OC)CC[C@]3(C)[C@H](CC[C@@H]4[C@@]5(C)Cc6c([nH]c7ccccc67)C(C)(C)[C@@H]5CC[C@]43C)[C@@H]12,42%
12,O=C(Nc1nc2ccc(S(=O)(=O)Nc3ccc(C4(C(F)(F)F)CC4)cc3)cc2[nH]1)c1cnccn1,26.2%
13,C=Cc1cc[n+](CCCCCCCCCCCC)cc1,97.6%
14,CC(c1ccccc1)n1ccnc1CO (stereo not given),104%
15,Cn1c(COC(=O)N2CCCCC2)nc2c(N3CCOCC3)nc(-c3ccccc3)nc21,-59.3% (active)
16,Clc1nc(Nc2ccccc2)nc(Nc2ccccc2)n1,93.2%
17,COc1cc2c(cc1[N+](=O)[O-])-c1ccc([N+](=O)[O-])cc1/C2=N/NC(N)=S,33.8%
18,c1ccc(-c2nn(-c3ccccc3)[n+](-c3ccccc3-c3ccccc3)n2)cc1,7.4% (active)
19,CC(C)(C#N)N1CCN(c2ccccc2Cl)CC1,98.4%

row,Structure (SMILES),growth
1,O=C(CCN1CCCC1)Nc1ccc2c(NCc3ccc(F)cc3)c3ccccc3nc2c1,-29.9% (active)
2,COc1ccc(/C=N/C2=C(C#N)C(c3ccccc3[N+](=O)[O-])c3ccc4ccccc4c3O2)cc1 (stereo not given),83.3%
3,Cc1n[nH]c(C)c1-c1c(C)n[nH]c1C,-44.1% (active)
4,Nc1c(Cl)cc([N+](=O)[O-])cc1Br,105%
5,COc1cccc(CNCCN2C(=O)c3ccc4c5c(ccc(c35)C2=O)C(=O)N(CCNCc2cccc(OC)c2)C4=O)c1,-41.6% (active)
6,NC(=O)CN1CCN(c2ccccc2Cl)CC1,100%
7,CN1CCN(c2cc(F)c(NC3=C(Cl)C(=O)c4ncccc4C3=O)c(F)c2)CC1,-69.7% (active)
8,O=S(=O)(NCCNc1nccc(-c2c(-c3ccc(F)c(O)c3)nc3occn23)n1)c1ccccc1,22.6%
9,CC1(C)[C@H](O)CC[C@]2(C)[C@@H]1CC[C@@]13C[C@@H](CC[C@H]12)[C@@](O)(CO)C3,-70.1% (active)
10,CS(=O)(=O)c1ccc(-c2cc(-c3nnc(SCC(=O)Nc4ccc(C(=O)/C=C/c5ccc(Cl)cc5)cc4)n3-c3ccccc3)c3ccccc3n2)cc1,92.7%
11,COc1cc(OC)c(/C=C/C(=O)c2ccc(Nc3ncnc4ccccc34)cc2)c(OC)c1,-33.7% (active)
12,O=[N+]([O-])c1cccc(-c2nc(-c3ccc(Cl)cc3Cl)cn2-c2ccccc2)c1,-93.2% (active)
13,CC(=O)OCCCCCNc1ccccc1,113%
14,c1ccc(-c2nn(-c3ccccc3)[n+](-c3cccc4ccccc34)n2)cc1,7.65% (active)
15,FCc1nc2nc(Cl)c(Cl)nc2[nH]1,101%
16,Cc1cc2nc(-c3ccccc3)c(-c3ccccc3)nc2cc1C,91.4%
17,c1ccc2c(-c3c4ccsc4cc4[nH]c5ccccc5c34)c[nH]c2c1,17.5%
18,CN1CCCC1=Nc1ccccc1,114%
19,COc1ccc(-c2nc3sccn3c2/C=C/C(=O)c2cc(OC)c(OC)c(OC)c2)cc1,42%
